The source of these data is PubChem BioAssay.

A short description of test [1]: antimalarial activity against Dd2 strain (AID 2302;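 active = growth inhibition above 50% at the single 2 µM test dose, taken to imply half-maximal potency below 2 µM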;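 note: 0% = DMSO untreated growth and 100% = chloroquine plus artemisinin killed control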). To be noted: P. falciparum Dd2 in RBCs, LDH growth readout, 72 h; at 2 µM; stronger effect = higher value.
Test [2] can be described thus: HepG2 cytotoxicity, primary screen, cytotoxicity control for P. falciparum antimalarial project, cell-based, ATP luminescence (AID 2303;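 active = inhibition above 50%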;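 note: 0% = DMSO wells and 100% = digitonin-killed cells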). As to conditions: HepG2 viability, 24-48 h, at 10 µM, stronger effect = higher value.
Test [3] has as its target L-lactate dehydrogenase (Plasmodium falciparum (isolate CDC / Honduras)) (UniProt Q27743). Kind of test: PfLDH activity inhibition – cell lysate, 3D7 strain, counter-screen for P. falciparum growth inhibition project (AID 2304).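 Note: 0% = vehicle and 100% = reference inhibitor.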 To be noted: P. falciparum 3D7 crude extract, LDH APAD/NBT absorbance; at 2 µM; stronger effect = higher value.
Test [4] in a line: inhibition of 3D7 malaria parasite growth – strain 3D7 (AID 2306).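 Note: 0% = DMSO wells and 100% = chloroquine plus artemisinin control wells.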 As to conditions: P. falciparum 3D7 erythrocytic growth, LDH absorbance, 72 h; at 2 µM; stronger effect = higher value.
For test [5], the target named is Calcium-dependent protein kinase 1 (Plasmodium falciparum (isolate 3D7)) (UniProt P62344). Kind of test: PfCDPK1 kinase inhibitors, biochemical, TCAMS library (AID 1159585; cut-off not given, nearly all actives have IC50 up to about 0.98 µM;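 note: inhibitors leave more ATP so luminescence rises with inhibition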). As to conditions: recombinant PfCDPK1, Kinase-Glo ATP depletion luminescence.
Sequence of Calcium-dependent protein kinase 1 (Plasmodium falciparum (isolate 3D7)) (P62344 whole entry, looked up): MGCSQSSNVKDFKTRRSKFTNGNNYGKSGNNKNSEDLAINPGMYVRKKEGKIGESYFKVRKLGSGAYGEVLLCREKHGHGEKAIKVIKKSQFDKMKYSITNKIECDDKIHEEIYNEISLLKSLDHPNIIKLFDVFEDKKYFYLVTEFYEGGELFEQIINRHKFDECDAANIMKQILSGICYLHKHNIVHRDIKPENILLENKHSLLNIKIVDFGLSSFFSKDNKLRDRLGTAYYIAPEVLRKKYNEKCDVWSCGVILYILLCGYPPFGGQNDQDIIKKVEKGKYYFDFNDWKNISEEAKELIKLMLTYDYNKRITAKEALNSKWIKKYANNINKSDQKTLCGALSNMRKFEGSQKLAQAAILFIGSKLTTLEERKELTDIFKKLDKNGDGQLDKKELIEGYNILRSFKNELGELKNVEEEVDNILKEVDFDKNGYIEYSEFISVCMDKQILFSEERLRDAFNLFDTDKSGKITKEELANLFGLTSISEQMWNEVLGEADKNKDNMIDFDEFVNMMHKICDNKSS
For test [6], the target named is Plasmodium falciparum protein kinase 6 (PK6, PF3D7_1337100) (UniProt Q8IDW1). In words: PfPK6 kinase inhibitors, biochemical, TCAMS library (AID 1159586). As to conditions: recombinant PfPK6, Kinase-Glo ATP depletion luminescence. A general note: Kinase-Glo reads ATP consumption through a luciferase reaction.
Sequence of Plasmodium falciparum protein kinase 6 (PK6, PF3D7_1337100) (Q8IDW1 1-305): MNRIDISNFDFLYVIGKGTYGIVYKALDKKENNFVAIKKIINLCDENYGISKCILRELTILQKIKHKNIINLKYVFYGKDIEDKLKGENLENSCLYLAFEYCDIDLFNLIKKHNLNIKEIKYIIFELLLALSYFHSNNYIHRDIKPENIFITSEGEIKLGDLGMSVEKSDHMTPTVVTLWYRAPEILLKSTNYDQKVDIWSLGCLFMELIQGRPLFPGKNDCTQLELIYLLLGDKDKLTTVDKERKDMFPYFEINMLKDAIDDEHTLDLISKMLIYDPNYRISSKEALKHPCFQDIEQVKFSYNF
The target of test [7] is Protein kinase 7 (PK7), Plasmodium falciparum 3D7 (PF3D7_0213400) (UniProt Q7YTF7). Kind of test: inhibition of Plasmodium PK7 catalytic activity – biochemical, TCAMS antimalarial set, Kinase-Glo luminescence (AID 1159587). To be noted: recombinant PfPK7, Kinase-Glo ATP depletion luminescence.
Sequence of Protein kinase 7 (PK7), Plasmodium falciparum 3D7 (PF3D7_0213400) (Q7YTF7 1-343): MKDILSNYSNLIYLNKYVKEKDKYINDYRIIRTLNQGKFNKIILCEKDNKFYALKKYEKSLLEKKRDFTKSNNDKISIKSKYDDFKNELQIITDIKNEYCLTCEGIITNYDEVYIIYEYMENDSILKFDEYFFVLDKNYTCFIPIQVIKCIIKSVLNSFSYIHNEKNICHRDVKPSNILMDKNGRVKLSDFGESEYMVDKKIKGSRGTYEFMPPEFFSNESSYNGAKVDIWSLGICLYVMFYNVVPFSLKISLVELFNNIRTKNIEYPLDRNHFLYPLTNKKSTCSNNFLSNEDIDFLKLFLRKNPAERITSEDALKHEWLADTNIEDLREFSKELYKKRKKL
The target of test [8] is Calcium-dependent protein kinase 4 (Plasmodium falciparum (isolate 3D7)) (UniProt Q8IBS5). Kind of test: PfCDPK4 kinase inhibitors, biochemical, TCAMS library (AID 1159588; cut-off not given, nearly all actives have IC50 up to about 0.91 µM). To be noted: recombinant PfCDPK4, Kinase-Glo ATP depletion luminescence.
Sequence of Calcium-dependent protein kinase 4 (Plasmodium falciparum (isolate 3D7)) (Q8IBS5 whole entry, looked up): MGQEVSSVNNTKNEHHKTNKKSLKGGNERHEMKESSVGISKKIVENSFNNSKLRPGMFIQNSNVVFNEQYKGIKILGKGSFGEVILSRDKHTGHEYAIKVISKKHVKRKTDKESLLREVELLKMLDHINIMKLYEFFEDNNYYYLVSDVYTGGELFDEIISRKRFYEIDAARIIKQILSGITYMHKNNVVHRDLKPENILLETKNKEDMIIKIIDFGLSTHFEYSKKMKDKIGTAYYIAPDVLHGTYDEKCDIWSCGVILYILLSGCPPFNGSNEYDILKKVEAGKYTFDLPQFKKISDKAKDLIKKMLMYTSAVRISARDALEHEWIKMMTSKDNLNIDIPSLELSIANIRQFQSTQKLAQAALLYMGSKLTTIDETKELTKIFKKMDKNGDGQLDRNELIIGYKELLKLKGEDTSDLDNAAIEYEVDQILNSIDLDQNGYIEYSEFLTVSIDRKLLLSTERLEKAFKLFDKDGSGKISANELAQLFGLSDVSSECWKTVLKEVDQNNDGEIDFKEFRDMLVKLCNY

A number with no mark means an inactive call. For some of these results: Results with a measured potency or affinity are listed apart. Calls of active or inactive are those of the source. Unless noted, the rule behind the calls is not given here.

Sequence of L-lactate dehydrogenase (Plasmodium falciparum (isolate CDC / Honduras)) (Q27743 whole entry, looked up): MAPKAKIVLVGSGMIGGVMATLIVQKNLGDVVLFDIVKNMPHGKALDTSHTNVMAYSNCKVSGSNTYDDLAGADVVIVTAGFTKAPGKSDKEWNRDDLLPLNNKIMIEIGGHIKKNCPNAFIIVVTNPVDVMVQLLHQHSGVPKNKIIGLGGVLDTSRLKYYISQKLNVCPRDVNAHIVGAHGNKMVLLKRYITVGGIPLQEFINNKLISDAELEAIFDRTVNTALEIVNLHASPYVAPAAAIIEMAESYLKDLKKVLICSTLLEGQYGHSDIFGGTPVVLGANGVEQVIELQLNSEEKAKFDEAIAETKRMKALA

The term inhibition denotes the drop in the measured response relative to a control, in per cent. On to `CCCCc1ccc2[nH]cc(C(=O)OCC)c(=O)c2c1`, for which the growth inhibition in test [1] is 96% (active); in test [4] it was 95% (active). For the same compound, the inhibition in test [2] was 3%; in test [3], 5%. Also, the result in test [5], in test [6], in test [7] and in test [8] was inactive.

As to `Cc1nc(-c2cccc(Nc3nccc(NCC(O)c4ccc(C(F)(F)F)cc4)n3)c2)cs1` (stereo not given), the growth inhibition is 99% (active) in test [1] and 100% (active) in test [4]. Besides, the results for the inhibition in test [2] and in test [3] were 33% and 4%, respectively. In addition, the result in test [5], in test [6], in test [7] and in test [8] was inactive.

Take `CN(Cc1cccc(C#N)c1)C1CCN(c2cc(NC(=O)c3cccc(F)c3)ccn2)CC1`: the results for the growth inhibition in test [1] and in test [4] were 15% and 98% (active), respectively. Moreover, the inhibition is -1% in test [2] and -3% in test [3]. Moreover, the result in test [5], in test [6], in test [7] and in test [8] was inactive.

For the compound `CCCNCc1ccc(-c2ccc(CN(CCOC)C(=O)c3ccc([N+](=O)[O-])c(C)c3)cc2)nc1`, the growth inhibition in test [1] was 23%; in test [4], 97% (active). For the same compound, the inhibition was 2% in test [2] and 1% in test [3]. The outcome in test [5], in test [6], in test [7] and in test [8] was inactive.

Consider `Cc1cccc2[nH]c(-c3ccc(-c4cccc(NC(=O)Nc5ccc(F)c(F)c5F)c4)cc3)nc12`, for which the growth inhibition in test [1] is 89% (active); in test [4] it was 100% (active). The results for the inhibition in test [2] and in test [3] were 40% and 2%, respectively. Besides, the outcome in test [5], in test [6], in test [7] and in test [8] was inactive.

Consider `CN1CCN(c2ccnc3ccc(NC(=O)Nc4ccccc4Br)cc23)CC1`, for which the values for the growth inhibition in test [1] and in test [4] were 95% (active) and 100% (active), respectively. Moreover, the inhibition in test [2] is 4%; in test [3], -3%. The outcome in test [5], in test [6], in test [7] and in test [8] was inactive.

Regarding `CN1CCC(N(Cc2ccc(-c3cnc(NCc4ccccc4)nc3)cc2)S(=O)(=O)c2ccccc2)CC1`, the growth inhibition in test [1] was 10%; in test [4] it was 102% (active). Also, the figures for the inhibition in test [2] and in test [3] were 48% and 1%, respectively. The result in test [5], in test [6], in test [7] and in test [8] was inactive.

With `CC1CN(Cc2cccc(C#N)c2)CCN1c1ccc(NC(=O)c2cccs2)cc1` (stereo not given), the growth inhibition in test [1] was 93% (active); in test [4], 94% (active). Also, the inhibition in test [2] is 4%; in test [3], 5%. Moreover, the outcome in test [5], in test [6], in test [7] and in test [8] was inactive.

Consider `Cc1ccc(Oc2ccc(CNc3nc(Nc4cccc(F)c4)nc(Nc4cccc(F)c4)n3)cc2)cc1`, for which the growth inhibition was -2% in test [1] and 86% (active) in test [4]. For the same compound, the inhibition in test [2] was -5%; in test [3] it was -2%. In addition, the outcome in test [5], in test [6], in test [7] and in test [8] was inactive.

As for `COc1cccc(CNC[C@@H](O)[C@H](Cc2ccccc2)NC(=O)c2cc(OC(C)C)cc(N3CCCCS3(=O)=O)c2)c1`, the growth inhibition is 49% in test [1] and 95% (active) in test [4]. The inhibition in test [2] is 8%; in test [3], 5%. Also, the result in test [5], in test [6], in test [7] and in test [8] was inactive.

In the case of `COc1cc2nc(N(C)C)nc(Nc3ccc(OCc4ccccc4)cc3)c2cc1OC`, the growth inhibition in test [1] is 101% (active); in test [4] it was 100% (active). Moreover, the inhibition in test [2] is 91% (active); in test [3] it was -8%. Moreover, the result in test [5], in test [6], in test [7] and in test [8] was inactive.

In the case of `CC(C)CNCc1ccc(-c2ccc(CN(CCCN3CCN(C)CC3)C(=O)/C=C/c3ccccc3)cc2)cc1`, the growth inhibition in test [1] is 93% (active); in test [4] it was 99% (active). Moreover, the figures for the inhibition in test [2] and in test [3] were 57% (active) and 3%, respectively. For the same compound, the outcome in test [5], in test [6], in test [7] and in test [8] was inactive.

In the case of `Cc1cc(NC(=O)NCCN2CCC(NC(=O)c3ccc(Cl)cc3)CC2)c2ccccc2n1`, the growth inhibition was 54% (active) in test [1] and 90% (active) in test [4]. Besides, the inhibition was -4% in test [2] and -2% in test [3]. The outcome in test [5], in test [6], in test [7] and in test [8] was inactive.

Regarding `CC(=O)Nc1ccc(-c2nc3ccc(-c4nc5ccc(NC(C)=O)cc5[nH]4)cc3[nH]2)cc1`, the growth inhibition in test [1] and in test [4] was 99% (active) in each case. Further, the results for the inhibition in test [2] and in test [3] were -13% and -2%, respectively. Besides, the result in test [5], in test [6], in test [7] and in test [8] was inactive.

Regarding `O=C(/C=C/c1ccc(Cl)c(Cl)c1)NCCCCCN1CCC(C(=O)Nc2ccc3c(c2)OCO3)CC1`, the growth inhibition is -3% in test [1] and 92% (active) in test [4]. In addition, the inhibition in test [2] was 18%; in test [3] it was 4%. Also, the result in test [5], in test [6], in test [7] and in test [8] was inactive.

As to `Cn1cncc1CCCN(Cc1ccc(-c2ccc(C(F)(F)F)cc2)cc1)C(=O)Cn1c(CCc2cccc(F)c2F)cc(=O)c2cccnc21`, the growth inhibition was 59% (active) in test [1] and 85% (active) in test [4]. Also, the inhibition is 17% in test [2] and -2% in test [3]. For the same compound, the result in test [5], in test [6], in test [7] and in test [8] was inactive.

`COc1ccc(S(=O)(=O)NCC2CCCN(CCCCCNC(=O)/C=C/c3ccc(Cl)c(Cl)c3)C2)cc1` (stereo not given): the growth inhibition was 1% in test [1] and 81% (active) in test [4]. Besides, the figures for the inhibition in test [2] and in test [3] were 53% (active) and 1%, respectively. The result in test [5], in test [6], in test [7] and in test [8] was inactive.

As to `COc1ccc(CNCc2ccc(-c3cccc(-c4nc5ccc(C(F)(F)F)cc5[nH]4)c3)cc2)cc1`, the values for the growth inhibition in test [1] and in test [4] were 100% (active) and 102% (active), respectively. Moreover, the inhibition is 59% (active) in test [2] and -8% in test [3]. The outcome in test [5], in test [6], in test [7] and in test [8] was inactive.

Turning to `CC(C)NCc1cccc(-c2ccc(NC(=O)c3ccc(F)cc3)cc2)c1`, the growth inhibition is 3% in test [1] and 92% (active) in test [4]. The figures for the inhibition in test [2] and in test [3] were 7% and -1%, respectively. For the same compound, the result in test [5], in test [6], in test [7] and in test [8] was inactive.

`Cc1cc(N[C@@H](Cc2ccccc2)C(=O)NCc2cccc(F)c2)nc(NCC2CCCCC2)n1`: the growth inhibition is 42% in test [1] and 101% (active) in test [4]. Besides, the inhibition in test [2] was 43%; in test [3], -2%. Further, the result in test [5], in test [6], in test [7] and in test [8] was inactive.
